NS1 function inh: qHTS Assay for Inhibitors of Influenza NS1 Protein Function; Potency, µM (highest dose often 46.1 µM), inactives show top-dose activity, positive = more growth; hit rate 0.4% among 270,000; calls by dose curve; also: potency is read from the fitted curve at half-maximal effect; actives are rising curves; nearly all actives have a fitted effect of over 50% in size
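Recovery from NS1-induced slow growth read by OD600 in budding yeast switched to galactose assay medium (pH 6.0, -URA) at 1:100 dilution. Compound 23 nl per well; the matching strain lacking NS1 serves as control.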
Cycloheximide cs: Cycloheximide Counterscreen for Small Molecule Inhibitors of Shiga Toxin; hit rate 12% among 300,000; max response, %; AID 2314, 2010; cell reporter, cycloheximide protein synthesis inhibition counterscreen; in the data active = max response mostly above about 13%, no sharp cut-off; inactive = mostly below about 14%; also: read at 38.3 µM for the half of the compounds with a filed dose; 0% is about no effect
Shiga toxin inh: A qHTS for Small Molecule Inhibitors of Shiga Toxin. hit rate 9.2% among 290,000. inhibition, % at 38.7 µM. Vero cells, Shiga toxin protein synthesis inhibition reporter; in the data active = inhibition mostly above about 28%, no sharp cut-off; inactive = mostly below about 43%; also: 0% is about no effect
FBPA Giardia inh: qHTS Assay for Inhibitors of Fructose-1,6-bisphosphate Aldolase from Giardia Lamblia; purified Giardia FBPA; Potency, µM (highest dose often 59.6 µM), without a hit: top-dose activity, negative = inhibition, hits mostly inhibitors; hit rate 0.71% among 290,000; also: potency is read from the fitted curve at half-maximal effect; % is scaled to controls: 0 for no effect and ±100 for the full control effect; nearly all actives have a fitted effect of over 55% in size
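40 nM FBPA preincubated 10 min at RT with compound (up to 57.5 uM final), then substrate plus GAPDH/TPI/NAD/arsenate coupling and diaphorase/resazurin added. Fluorescence read after 20 min at RT, 525/598 nm.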
LmPK inh: qHTS Assay for Inhibitors of Leishmania Mexicana Pyruvate Kinase (LmPK) | Q27686 | hit rate 0.37% among 290,000 | Potency, µM (top dose mostly 57.5 µM), for the others: at the top dose activity change, negative = inhibition, actives largely listed as inhibitors | purified LmPK, Kinase-Glo ATP luminescence, 1 h; also: potency is read from the fitted curve at half-maximal effect; % is scaled to controls: 0 for no effect and ±100 for the full control effect
Target sequence (Q27686 whole entry, looked up): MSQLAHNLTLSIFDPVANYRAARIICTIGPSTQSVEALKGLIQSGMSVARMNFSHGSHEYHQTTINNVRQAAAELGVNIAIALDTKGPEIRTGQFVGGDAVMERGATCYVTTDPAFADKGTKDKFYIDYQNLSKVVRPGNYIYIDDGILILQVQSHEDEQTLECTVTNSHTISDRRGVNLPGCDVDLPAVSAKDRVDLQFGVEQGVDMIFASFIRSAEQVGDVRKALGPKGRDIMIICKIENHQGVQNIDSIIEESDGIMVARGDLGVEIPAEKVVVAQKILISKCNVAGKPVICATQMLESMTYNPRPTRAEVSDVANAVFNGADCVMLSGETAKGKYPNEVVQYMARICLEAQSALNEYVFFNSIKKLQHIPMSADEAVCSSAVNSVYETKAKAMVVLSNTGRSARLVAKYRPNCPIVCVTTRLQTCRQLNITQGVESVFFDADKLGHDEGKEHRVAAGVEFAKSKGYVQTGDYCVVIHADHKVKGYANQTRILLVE
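qHTS format; LmPK 0.1 nM; substrates PEP 0.5 mM and ADP 0.1 mM. One-hour room-temperature incubation, then coupled luciferase luminescence; 0.5 nM enzyme wells mark activation.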
* hit, by the source's call; i = inactive; u = inconclusive; x = not tested or not shown; + = active, no number; [ ] = dose if it differs, or a comment. A selection: hits, their analogues and other compounds. The true share with any hit is near 14%. Unless noted, calls follow the shape of the dose curve; as a rule, active = well fitted curve in the direction sought with a large enough effect; inconclusive = small, poorly fitted or top-dose-only effect, or another doubt; inactive = no such curve, though single readings can be large; an effect the other way counts as inactive or inconclusive.

SMILES	NS1 function inh	Cycloheximide cs	Shiga toxin inh	FBPA Giardia inh	LmPK inh
COc1ccc(OC)c(N(CC(=O)NC2CCCC2)S(=O)(=O)c2ccc(OC)c(OC)c2)c1	-2%	6	-18	x	3%
N#Cc1ccsc1NC(=O)COc1ccc(-c2nnco2)cc1	-6%	35*	99*	1%	-28%
Cc1ccc(C(=O)Nc2ccc3c(c2)OCO3)cc1	-53%	25*	56	u	22µM*
O=C(Nc1c(C(=O)Nc2cccc(F)c2)oc2ccccc12)c1ccc2c(c1)OCO2	-9%	12	30	0%	3%
O=C(/C=C/c1ccccc1Cl)N1CCOCC1	-1%	19*	2	5%	-10%
CCCCC[C@H](O)/C=C/C=C\C/C=C\CCCCC(=O)O	x	x	x	0%	x
Cc1ccc2nc(NS(=O)(=O)c3cn(C)nc3C)sc2c1	10%	3	-16	x	-9%
CCCn1nnc2ccccc2c1=O	1%	7	-7	5%	0%
Cc1ccc(NC(=O)Nc2ccc3c(c2)OCO3)c(OC(F)F)c1	-3%	48*	103*	-8%	2%
C=C1c2ccccc2O[C@H](C(=O)OCC)C1OC (mixture of isomers)	x	-1	i	0%[89.2 µM]	x
O=C(CSc1nnc(C2COc3ccccc3O2)o1)N1CCCCC1 (configuration not stated)	-4%	-2	32	0%	12%
CC(=O)N1CCC(=NNC(=O)c2cccs2)CC1	8%	55*	+	-5%	0%
CCN1CCN(Cc2ccc3c(c2)Cc2ccccc2-3)CC1	-2%	21	28	0%	-1%
COc1ccccc1/C=N/Nc1cc(C)nc2ccc(C)cc12	-22%	26*	x	2%	-5%
Cc1ccccc1NC(=O)OCc1cn(-c2ccc(Cl)cc2)nn1	4%	-3	-10	-1%	5%
C=CCOc1ccc(/C=N/NC(=O)C(=O)Nc2ccccn2)cc1OC	12%	12*	31	0%	4%
O=C(Nc1ccccc1)Nc1nc(-c2ccccc2)cs1	-6%	45*	39	7%	1%
COc1cc2ccc(=O)oc2c(O)c1OCC=C(C)C	-5%	11	85*	u	-1%
C(=N\NCc1ccccc1)/c1ccc2ncccc2c1	1%	38*	79*	-3%	-12%
OC(CN1CCC(Cc2ccccc2)CC1)c1ccccc1 (configuration not stated)	11%	5	-19	1%	7%
O=S(=O)([N-]c1nc2ccccc2nc1-n1cc[n+](Cc2ccccc2)c1)c1ccc(Cl)cc1	-7%	1	11	1%	7%
CCC(C)c1ccc(-c2cc(C(=O)OCC(=O)Nc3cc(C)on3)c3ccccc3n2)cc1 (configuration not stated)	4%	12	24	2%	6%
Cc1ccccc1NC(=O)CSc1n[nH]c(-c2ccco2)n1	0%	1	5	-12%	-4%
O=C(CSc1nnc(Cc2ccccc2)o1)N1CCOCC1	0%	-2	10	3%	-2%
COc1ccc(C2=Nn3c(nnc3-c3ccccc3C)SC2)cc1OC	x	-3	2	8%	x
SMILES	NS1 function inh	Cycloheximide cs	Shiga toxin inh	FBPA Giardia inh	LmPK inh
CCc1ccc(NC(=O)c2cc(C)nn2-c2ccccc2)cc1	-5%	13*	26	7%	2%
COC(=O)c1ccc(NC(=O)Cc2ccc(C)cc2)cc1	-4%	9	26	3%	3%
COc1ccccc1[C@@H]1C(c2ccc(F)cc2)=NN(c2ccc(Br)cc2)[C@H]1C(=O)N1CCOC1=O	x	-2	i	-12%	x
CCCCC#CC1C=CC(OC(C)=O)C(COC(C)=O)O1 (configuration not stated)	x	x	x	0%[12.9 µM]	x
COc1cc(CN2CCN(S(=O)(=O)c3ccc(F)cc3)CC2)cc(OC)c1OC	-12%	-2	-14	u	9%
CN(C)c1ncc2nc(-c3cc(F)cc(F)c3)c(=O)n(C)c2n1	x	x	x	-1%	x
CCC(C)(C)NC(=O)COc1ccc(OCc2ccccc2)cc1	x	16	27	1%	1%
COc1ccc2[nH]cc(CCNC(=O)C3CCCCC3)c2c1	u	-1	7	0%	-1%
O=C1CC(C(=O)N2CCC3(CC2)OCCO3)CN1CCc1ccccc1 (configuration not stated)	-7%	-2	-14	4%	1%
N#Cc1nc(COc2cccc(Cl)c2)oc1NCc1ccco1	-39%	50*	65	-7%	3%
Cc1ccc(C2=NN(C(=O)c3cccs3)C(c3ccccc3O)C2)cc1 (configuration not stated)	4%	22*	22	6%	-1%
COc1cccc([C@@H]2Oc3ccc(OC)cc3C[C@H]2OC(=O)Nc2cc(OC)c(OC)c(OC)c2)c1	x	x	x	3%	x
Fc1ccccc1-c1nc(-c2ccc(Br)o2)no1	1%	57*	85*	5%	-3%
CCOC(=O)C1CCN(c2c(Nc3ccc4c(c3)OCCO4)c(=O)c2=O)CC1	-13%	60*	88*	-18%	-4%
O=C(CCCCCNC(=O)N1CCn2c1nc1ccccc12)N[C@H](Cc1ccccc1)C(=O)O	-6%	-3	-11	-7%	-6%
CCC(=O)c1ccc(OC(=O)N(C)c2ccccc2)cc1	-10%	26*	75	6%	-9%
COc1cccc(Nc2nc(C)nc3c2oc2ccccc23)c1	-4%	11	31	-14%	1%
COc1ccccc1CNS(=O)(=O)c1c(C(=O)N2CCCC2)c(C)n(C)c1C	-2%	16	-2	1%	0%
Cc1cccc(OCC(=O)Nc2ccccc2C(F)(F)F)c1	1%	14	81*	-1%	2%
CCSc1ncc(/C=N/Nc2ccc(F)cc2)n1C	-56%	30*	52*	-5%	4%
Cc1ccc(CNc2ccc(N3CCOCC3)cc2)cc1	25%	21*	52*	5%	-6%
CN1CCS/C1=C/C=C1\SC(=S)N(CC(=O)O)C1=O	3%	1	13	-25%	-16%
Cc1cccc(NC(=O)c2ccc(S(=O)(=O)N(C)C)cc2)n1	-3%	37*	78*	-3%	-1%
CCOC(=O)c1cnc(-c2ccccc2)[nH]c1=O	-72%	1	-9	-24%	-1%
COc1cc(-c2nc3ccccn3c2/N=C/c2ccc(F)cc2)ccc1O	x	16*	24	u	1%
SMILES	NS1 function inh	Cycloheximide cs	Shiga toxin inh	FBPA Giardia inh	LmPK inh
Cc1ccc(C(=O)Nc2sc(C(=O)N(C)C)c(C)c2C#N)cc1	-9%	-1	20	0%	-11%
COc1ccc2c(C)cc(N3CCOCC3)nc2c1	-4%	26*	52*	0%	4%
O=C(NC1CCCC1)c1ccc(CS(=O)(=O)Cc2ccccc2F)o1	-16%	-1	-6	x	0%
C/C(CC(=O)NC12CC3CC(CC(C3)C1)C2)=N\NC(=O)c1ccc(C)cc1	4%	10*	18*	-6%	5%
O=C(Cc1nnc(NC(=O)c2ccccc2)s1)N/N=C/c1ccco1	14%	-1	-16	0%	-2%
Cc1cccc(C)c1OCc1cc(C(=O)N2CCCCCCC2)no1	-30%	43*	49*	x	-8%
COc1cccc(C2=CC(c3ccc(N(C)C)cc3)n3nnnc3N2)c1 (configuration not stated)	0%	25*	50*	-16%	6%

Screening results (PubChem)
